According to PubChem BioAssay AID651664 (NMMLSC, 2012):
Fewer than 10 of roughly 1,800 compounds were called active. These entries were drawn from the full list. Values without a mark were called inactive.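 How the source made its calls: active means inhibition of granule release above a set limit; inactive means the rest.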

Test: LAMP-1 surface externalization blockers in TALL-104 cells – cell-based, flow cytometry, validation set (AID 651664)
Settings: TALL-104 LAMP-1 externalization, at 15.2 µM, stronger effect = higher value, stimulated with thapsigargin and PMA

First: Cc1ccc(C(=O)NC(=S)Nc2ccc(-c3cc4ccccc4oc3=O)cc2)c(C)c1
Second: O=C(NCc1nc2ccccc2[nH]1)c1cc2ccccc2oc1=O
The inhibition of the first is lower: -0.7% for the first, 6.1% for the second.

Going from `CCOC(=O)c1[nH]c(C)c(/C(O)=C2\C(=O)C(=O)N(CCN(C)C)C2c2ccncc2)c1C` (stereo not drawn) to `COc1ccc(/C(O)=C2/C(=O)C(=O)N(CCCN(C)C)C2c2ccc(Cl)cc2)cc1OC` (stereo not drawn), the inhibition rises from 4% to 6.2%.

Going from `O=C1C=C(N2CCN(C(=O)c3ccccc3)CC2)C2(CCCCC2)O1` to `O=C(COc1ccccc1O)N1CCN(C(=O)c2ccco2)CC1`, the inhibition rises from -4.4% to 0.9%.

Compared with `CCc1ccc2c(c1)c(N=NC1=NC(=O)CS1)c(O)n2CC`, `CCOC(=O)c1c(C(C)(C)C)oc2ccc(O)cc12` is higher in inhibition: -0.4% for the first, 1.3% for the second.

Compared with `CC(C)(C)NC(=O)C(=O)N/N=C/c1ccc(Br)cc1`, `O=C(/C=C/c1ccc([N+](=O)[O-])cc1)NCC1CCCO1` (stereo not drawn) is higher in inhibition: -2.4% for the first, -0.8% for the second.

Going from `Cn1cnnc1Sc1cc(N2CCN(S(=O)(=O)c3ccc(Cl)c(Cl)c3)CC2)ccc1[N+](=O)[O-]` to `Cc1ccc(S(=O)(=O)N2CCN(C(=O)c3cc4c(C)nn(-c5ccccc5C)c4s3)CC2)cc1`, the inhibition falls from 0.3% to -1.8%.

First: O=C(NCc1ccc2c(c1)OCO2)c1cccc(F)c1
Second: CCC(C)(C)NC(=O)C(c1ccco1)N(C(=O)Cn1nnc2ccccc21)c1ccc2c(c1)OCO2 (stereo not drawn)
The inhibition of the first is higher: 6.2% for the first, -0.1% for the second.

Going from `Cc1cc(C(=O)CSc2nc3ccc(Cl)cc3[nH]2)c(C)n1CC1CCCO1` (stereo not drawn) to `CCN(CC)C(=O)CSc1nc2ccccc2c(=O)[nH]1`, the inhibition falls from 1.6% to 0.4%.

Compared with `CCCCN(CCCC)CP(=O)(c1ccccc1)c1ccccc1`, `CCCCN(CCCC)C(=S)N/N=C/c1c(C)[nH]n(-c2ccccc2)c1=O` is lower in inhibition: 0% for the first, -0.4% for the second.

Compared with `O=C(Cn1cnc2ccccc2c1=O)c1ccc2ccccc2c1`, `c1ccc2nc(-c3nc4ccccc4[nH]3)ccc2c1` is higher in inhibition: 0% for the first, 0.9% for the second.

First: CC1CCN(S(=O)(=O)c2ccc(F)c(C(=O)O)c2)CC1
Second: CC(C)c1ccc(NS(=O)(=O)c2ccc3[nH]cc(C(=O)N4CCC(C(N)=O)CC4)c(=O)c3c2)cc1
The inhibition of the first is higher: 3.9% for the first, -0.7% for the second.

First: CC(=O)c1ccc(NC(=O)Nc2ccc(NS(=O)(=O)c3ccc(C)cc3)cc2)cc1
Second: Cc1occc1C(=O)Nc1ccc2ccccc2c1
The inhibition of the first is lower: -2.9% for the first, 0.2% for the second.

Compared with `N#CC1=C(N)N(c2ccc(Oc3ccccc3)cc2)C(=O)C1`, `Cc1nc2c(=O)oc3ccccc3c2n1-c1ccccc1` is lower in inhibition: 1.8% for the first, -0.5% for the second.

Going from `COc1cccc2cc(C(=O)Nc3cccc(C)n3)c(=O)oc12` to `Cc1cc(NC(=O)c2cccc3ccccc23)cc(C)c1OCC(=O)N1CCOCC1`, the inhibition falls from 4.9% to -2.8%.

Going from `CCCCSC(=S)N(C)C1CCS(=O)(=O)C1` (stereo not drawn) to `CCS(=O)(=O)N1CCCC(C(=O)NC2CCCCC2C)C1` (stereo not drawn), the inhibition rises from -0.4% to 0.3%.

First: COP(C)(=O)c1c(C)nn(-c2ccccc2)c1C (stereo not drawn)
Second: CC1=NC(=O)C(N=Nc2ccccc2)N1c1ccccc1 (stereo not drawn)
The inhibition of the first is higher: -2.1% for the first, -2.8% for the second.

First: Cn1c(Cl)c(C(=O)Nc2ccccc2)c2ccccc21
Second: CCOc1c(Cl)cc(C(=O)Nc2ccccc2-c2ccccc2)cc1Cl
The inhibition of the first is lower: -1.3% for the first, -0.6% for the second.

First: Cc1csc(NC(=O)Cc2coc3cc(C)c(C(C)C)cc23)n1
Second: CCOC(=O)C(C)On1c(-c2ccccc2)nc2ccc([N+](=O)[O-])cc21 (stereo not drawn)
The inhibition of the first is lower: -2.3% for the first, 4.1% for the second.

Going from `N/C(=N\OC(=O)c1ccc(Cl)cc1Cl)c1ccc(Cl)cc1` to `N/C(=N\OC(=O)CCCN1C(=O)c2ccccc2C1=O)c1ccc(Br)cc1`, the inhibition falls from 5.2% to -3.6%.

Compared with `CCc1nn(-c2ccccc2)c2c1-c1cc(OC)c(OC)cc1C1(N2)C(=O)Nc2ccccc21` (stereo not drawn), `O=C1c2ccccc2NC(c2cnc3ccccc3n2)N1O` (stereo not drawn) is higher in inhibition: -0.7% for the first, -0.6% for the second.

First: OCCSc1ncnc2c1oc1ccccc12
Second: Cc1cc2ccccc2nc1SCC(=O)N1c2ccccc2CC1C (stereo not drawn)
The inhibition of the first is lower: -1.3% for the first, -0.9% for the second.

Going from `O=C(O)CCCCCNC(=O)Nc1ccc2c(c1)OCCO2` to `COc1cc(CC(=O)OCC(=O)c2ccc3c(c2)OCCO3)cc(OC)c1OC`, the inhibition rises from -3.4% to 0.6%.

Going from `N#Cc1c(-c2ccccc2)nc(-c2ccccc2)nc1N1CCOCC1` to `C1=C(c2ccccc2)Nc2nnnn2C1c1cccs1` (stereo not drawn), the inhibition rises from -0.6% to 0.7%.

Going from `CCOC(=O)C1CCN(C(=O)CN(c2cc(OC)ccc2OC)S(=O)(=O)c2ccccc2)CC1` to `COc1cccc(C(C(=O)NCc2ccco2)N(Cc2ccco2)C(=O)Cn2nnc3ccccc32)c1` (stereo not drawn), the inhibition falls from -2.6% to -3.7%.

First: Cc1nn(C)cc1CNC(=O)CCC(=O)O
Second: CSCC[C@H](NC(=O)NCCC1=CCCCC1)C(=O)O
The inhibition of the first is higher: 5.3% for the first, 1.1% for the second.

Compared with `COC(=O)C1CCN(c2cc(=O)n(C3CCCCC3)c(=O)[nH]2)CC1`, `COc1ccc(C(C)=O)cc1CN1C(=O)NC2(CCCCC2)C1=O` is lower in inhibition: 5.6% for the first, -0.4% for the second.

First: Cc1ccccc1C1CC(c2ccccc2OC(F)F)Nc2ncnn21 (stereo not drawn)
Second: COCCN1CN(S(=O)(=O)c2ccc(Cl)cc2)c2nc3ccccc3nc21
The inhibition of the first is lower: -2.3% for the first, -1.9% for the second.

First: CC12Cc3ccc4ccccc4c3C=C1C[N+](C)(C)C2 (stereo not drawn)
Second: CSc1nc(-c2ccc(Cl)cc2)nn1C(=O)c1ccco1
The inhibition of the first is lower: -0.3% for the first, 7% for the second.

Compared with `CCOC(=O)c1sc2nc(CC(=O)OC)nc(NCCN3CCOCC3)c2c1C`, `CCCn1c2c(c(O)c(C(=O)Nc3ccccc3)c1=O)CCCC2` is higher in inhibition: -2.4% for the first, 1.8% for the second.

Going from `O=C(O)c1c[nH]c(=S)n1-c1ccc(F)cc1` to `Clc1ccc(CON/C=N/c2ncnc3sccc23)cc1`, the inhibition falls from 1.2% to -1.5%.

In the case of `Cc1ccc(C(=O)C2(C)C3c4cc(Br)ccc4OC(=O)C32C(=O)c2ccco2)cc1` (stereo not drawn), the inhibition is reported as 93.2% (active).
For `N/C(=N\OC(=O)c1cccc(Br)c1)c1ccc(Br)cc1`, the inhibition was 57.6% (active).
With `Cc1cccc(CC(Cc2nc3ccccc3[nH]2)c2nc3ccccc3[nH]2)c1` (stereo not drawn) the inhibition was 94.4% (active).
